# Experimental data reported in PubChem BioAssay (EPA / NIEHS).
# “And” between values parts separate entries of the source, which are not always exact repeats. Identical values can stand only once. Results filed as inconclusive are left out. A structure can be active in one record and inactive in another. The source made the active and inactive calls. The calls were made as follows: active = hit-call score of the fitted dose curve at least 0.9, where 1 is the maximum; inconclusive = response in the unintended direction; inactive = score below 0.9.
# Assay: Tanguay_ZF_120hpf_TR_legacy: (Legacy) Oregon State University Tanguay Lab 120 Hour Post-fertilization zebrafish Assay for Touch Response (AID 2283667)
# Procedure: Tanguay_ZF_120hpf_legacy is a whole embryo, multiplexed endpoint assay using zebrafish larvae exposed for 120 hours post fertilization on a 96-well plate.Tanguay_ZF_120hpf_TR_legacy is one of one assay component(s) measured or calculated from the Tanguay_ZF_120hpf_legacy assay. It is designed to make measurements of zebrafish development as detected with brightfield microscopy of developing zebrafish embryos.Data from the assay component Tanguay_ZF_120hpf_TR_legacy was analyzed into 1 assay endpoints. This assay endpoint, Tanguay_ZF_120hpf_TR_legacy, was analyzed in the positive analysis fitting direction relative to DMSO as the negative control and baseline of activity. Using a type of morphology reporter, gain-of-signal activity can be used to understand changes in developmentals as they relate to the whole embryo. To generalize the intended target to other relatable targets, this assay endpoint is annotated to the zebrafish development intended target family, where the subfamily is embryonic functional response.
# Zebrafish husbandry: Tropical 5D wild-type adult zebrafish were housed in at an approximate density of 1000 per 100 gallon tank at the Sinnhuber Aquatic Research Laboratory, Oregon State University, Corvallis, OR. Each tank was kept at standard laboratory conditions of 28C on a 14-h light/10-h dark photoperiod in fish water consisting of reverse osmosis water supplemented with a commercially available salt (Instant Ocean). Spawning funnels were placed into the tanks the night prior, and embryos were collected and staged. […] Ten microliters of each row of dilution plate 2 was added to 2 exposure plates. The final DMSO concentration used was 0.64% (vol/vol). Thirty-two embryos were also exposed to 5uM trimethyltin chloride (positive control). Plates were sealed to prevent evaporation and foil covered to reduce light exposure and kept in a 28C incubator. Embryos were statically exposed until 120 hpf. At 24 hpf, embryos were assessed for photomotor response using a custom photomotor response analysis tool (PRAT) and for developmental toxicity endpoints (MO24: mortality at 24 hpf, DP: developmental progression, SM: spontaneous movement, and NC: notochord distortion). At 120 hpf, locomotor activity was measured using Viewpoint Zebralab and assessed for 18 endpoints. Zebrafish acquisition and analysis program (ZAAP), a custom program designed to inventory, acquire, and manage zebrafish data, was used to collect developmental endpoints as either present or absent (i.e., binary responses were recorded). If mortality occurred for an embryo (at either 24 or 120 hpf), the non-mortality endpoints were not measured.
Structure (SMILES),outcome,AC50
O=C(O)C(F)(F)C(F)(F)C(F)(F)C(F)(F)C(F)(F)C(F)(F)C(F)(F)F,inactive,–
COc1nn(CSP(=S)(OC)OC)c(=O)s1,inactive,–
ClC1C(Cl)C(Cl)C(Cl)C(Cl)C1Cl (stereo not given),inactive,–
CC1(c2ccc(Oc3ccccc3)cc2)OC(=O)N(Nc2ccccc2)C1=O (stereo not given),inactive,–
CC(C)N(C(=O)COc1nnc(C(F)(F)F)s1)c1ccc(F)cc1,inactive,–
CNC(=O)/C=C(\C)OP(=O)(OC)OC,inactive,–
CCC(C)(C)C(=O)OC1=C(c2ccc(Cl)cc2Cl)C(=O)OC12CCCCC2,inactive,–
CCCN(CCOc1c(Cl)cc(Cl)cc1Cl)C(=O)n1ccnc1,inactive,–
CN1CSC(=S)N(C)C1,inactive,–
CC(C)(C)C(O)/C(=C\c1ccc(Cl)cc1Cl)n1cncn1 (stereo not given),inactive,–
CNC(=O)Oc1cccc(N=CN(C)C)c1,inactive,–
CCCN(CCC)c1c([N+](=O)[O-])cc(C(F)(F)F)cc1[N+](=O)[O-],inactive,–
O=C(O)CCCOc1ccc(Cl)cc1Cl,inactive,–
CC(C)OC(=O)Nc1cccc(Cl)c1,inactive,–
O=C(Nc1ccccc1)Nc1cnns1,inactive,–
O=C(NC(=O)c1c(F)cccc1F)Nc1ccc(OC(F)(F)C(F)OC(F)(F)F)c(Cl)c1 (stereo not given),inactive,–
O=[N+]([O-])c1c(Cl)c(Cl)c(Cl)c(Cl)c1Cl,inactive,–
Cc1[nH]c(=O)n(C(C)(C)C)c(=O)c1Cl,–,7.93 nM (active)
CCN(CC)C(=O)SCc1ccc(Cl)cc1,inactive,–
O=C1c2ccccc2C(=O)N1SC(Cl)(Cl)Cl,inactive,–

Structure (SMILES),outcome,AC50
CC(C)(C)C(O)C(Oc1ccc(Cl)cc1)n1cncn1 (stereo not given),inactive,41.5 µM (active) and 65.4 µM (active)
O=C(O)COc1ccc(Cl)cc1Cl,inactive,–
CCc1ccc(C(=O)NN(C(=O)c2cc(C)cc(C)c2)C(C)(C)C)cc1,inactive,–
CCC(C)Nc1c([N+](=O)[O-])cc(C(C)(C)C)cc1[N+](=O)[O-] (stereo not given),inactive,–
CCOCN(C(=O)CCl)c1c(C)cccc1CC,inactive,–
COP(=S)(OC)Oc1ccc([N+](=O)[O-])cc1,inactive,–
COP(=O)(OC)OC=C(Cl)Cl,inactive,–
C[C@H]1[C@H](c2ccc(Cl)cc2)SC(=O)N1C(=O)NC1CCCCC1,inactive,–
O=S1OCC2C(CO1)C1(Cl)C(Cl)=C(Cl)C2(Cl)C1(Cl)Cl (stereo not given),inactive,–
N#CN,inactive,–
C#CCN1C(=O)COc2cc(F)c(N3C(=O)C4=C(CCCC4)C3=O)cc21,inactive,–
CCOC1Oc2ccc(OS(C)(=O)=O)cc2C1(C)C (stereo not given),inactive,–
CNC(=O)CSP(=S)(OC)OC,inactive,–
O=S(=O)(O)C(F)(F)C(F)(F)C(F)(F)C(F)(F)C(F)(F)C(F)(F)C(F)(F)C(F)(F)F,–,9.61 µM (active) and 16.3 µM (active) and 13.3 µM (active)
Oc1cc(Cl)ccc1Oc1ccc(Cl)cc1Cl,inactive,–
Oc1ccc(Cl)cc1Cc1ccccc1,inactive,–
CC[C@H](C)[C@H]1O[C@]2(C=C[C@@H]1C)C[C@@H]1C[C@@H](C/C=C(\C)[C@@H](O[C@H]3C[C@H](OC)[C@@H](O[C@H]4C[C@H](OC)[C@@H](O)[C@H](C)O4)[C@H](C)O3)[C@@H](C)/C=C/C=C3\CO[C@@H]4[C@H](O)C(C)=C[C@@H](C(=O)O1)[C@]34O)O2 (tested in a mixture with another compound),–,450 nM (active)
CNC(=O)Oc1ccccc1OC(C)C,inactive,–
CCC(C)(NC(=O)c1cc(Cl)c(C)c(Cl)c1)C(=O)CCl (stereo not given),–,57800 nM (active)
